These results are taken from PubChem BioAssay (NCATS).

“And” between values parts separate entries of the source, which are not always exact repeats. Equal values may be shown once. Results filed as inconclusive are left out. The source made the active and inactive calls. Unless noted, calls come from the whole dose curve; as a rule, active = well fitted curve in the direction sought with a large enough effect; inconclusive = small, poorly fitted or top-dose-only effect, or another doubt; inactive = no such curve, though single readings can be large; an effect the other way counts as inactive or inconclusive. Bridge positions count the residues as written; N and C are the ends. Square brackets hold non-standard residues; d marks the D form. Peptide text beside a SMILES is read from it. * marks the point of attachment. Octanoyl(6-Me) = CCC(C)CCCCC(=O)*; Dab = NCC[CH](N)C(=O)O

Test [1] in a line: Cellular Toxicity (caspase-3) Jurkat (AID 655).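 Note: cells exposed to compound for 16 h at 37 °C before reading.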 As to conditions: Jurkat caspase-3 activation, luminescence, DMSO = 0%, tamoxifen = 100%; at 92.2 µM (top of the series). In a few lines:
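Luminescent caspase-3/7 readout (aminoluciferin substrate cleavage) in human T-cell leukemia Jurkat cells after 16 hr compound exposure. Concentration-response normalized to DMSO and 100 uM tamoxifen; AC50 by standard Hill equation.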

Test [2] can be described thus: Cell Viability - LYMP2-001 (AID 921).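 Note: cells exposed to compound for 24 h at 37 °C; 0% = DMSO only and full inhibition = tetraoctylammonium bromide control wells; nearly all actives have a fitted effect of over 70% in size.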 The procedure, abridged:
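CellTiter-Glo luminescence (intracellular ATP) after 24 hr compound exposure at 37 C, 2500 lymphoblastoid cells/well in complete medium. AC50 fitted with standard Hill equation; tetraoctylammonium bromide positive control.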

The nature of test [3]: MultiTox-Fluor Cytotoxicity Assay - LYMP1-001 - Dead Cells (AID 946).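 Note: 0% = DMSO and 100% = tetraoctylammonium bromide.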 In a few lines:
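In this qHTS, 15 uM tetraoctylammonium bromide defined 100% and DMSO defined basal activity. Lymphoblastoid cells (LYMP1-001, 2500 per well) received compound for 16 hr at 37 C before a fluorogenic dead-cell substrate readout at 485/520 nm.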

Test [4] in a line: MultiTox-Fluor Cytotoxicity Assay - LYMP1-002 - Live Cells (AID 955).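 Note: cells exposed to compound for 16 hours; % is set by controls: 0 for no effect and ±100 for the full control effect.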 The procedure, abridged: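 Cells were seeded at 2500 per well and incubated 5 hr. Compounds were then added for 16 hr at 37 C, followed by MultiTox-Fluor reagent for 60 min at room temperature and fluorescence reading of viable-cell protease signal.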
Test [5] is described as follows: MultiTox-Fluor Cytotoxicity Assay - LYMP1-003 - Dead Cells (AID 961).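 Note: cells exposed to compound for 16 h at 37 °C; 0% = DMSO and 100% = tetraoctylammonium bromide; nearly all actives have a fitted effect of over 70% in size.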 In a few lines: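 Acute toxicity is scored as increased dead-cell protease activity in human lymphoblastoid LYMP1-003 cells after 16 h compound exposure in complete culture medium. Activity is normalized to DMSO basal and 15 uM tetraoctylammonium bromide as full response.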
Test [6] can be described thus: Cell Viability - LYMP1-003 - Assay at 24 hr (AID 963).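 Note: plate controls were DMSO only for no effect and tetraoctylammonium bromide positive control for full effect.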 In a few lines:
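Cytotoxicity is scored as a concentration-dependent fall in ATP-linked luciferase signal in human lymphoblastoid LYMP1-003 cells treated 24 hr at 37 C in complete culture medium.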

Test [7] can be described thus: Cell Viability - LYMP2-004 (AID 966).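 Note: cells exposed to compound for 24 h; plate controls were DMSO only for no effect and tetraoctylammonium bromide control for full effect; nearly all actives have a fitted effect of over 65% in size.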 The procedure, abridged: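 qHTS cytotoxicity: human lymphoblastoid line, 24 hr compound treatment, 37 C, complete medium. Viability read as cellular ATP via luciferase luminescence; tetraoctylammonium bromide served as positive control.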
The nature of test [8]: Cell Viability - LYMP2-009 (AID 968).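 Note: cells exposed to compound for 24 h at 37 °C; 0% = DMSO alone and the full-kill end = tetraoctylammonium bromide at 92 µM; nearly all actives have a fitted effect of over 55% in size.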
Test [9] can be described thus: Cell Viability - LYMP2-002 (AID 977).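 Note: compound exposure lasted 24 h at 37 °C; plate controls were DMSO only for no effect and 92 µM tetraoctylammonium bromide for full effect.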 In a few lines: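 In this qHTS viability screen, 2500 human lymphoblastoid cells per well receive compound for 24 hr at 37 C, and luciferase-based ATP luminescence gives the viability signal. Tetraoctylammonium bromide serves as positive control.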
Test [10] is described as follows: Cell Viability - LYMP2-006 (AID 978).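 Note: cells exposed to compound for 24 hours; % is set by controls: 0 for no effect and ±100 for the full control effect; nearly all actives have a fitted effect of over 60% in size.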 In a few lines:
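qHTS, 1536-well; 2500 cells/well, 5 hr 37 C; cpd 24 hr 37 C; CellTiter-Glo 30 min RT; luminescence. Tetraoctylammonium bromide pos. ctrl. AC50 via Hill eqn.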

Test [11] can be described thus: Cell Viability - LYMP2-008 (AID 980).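 Note: cells exposed to compound for 24 h at 37 °C; % is set by controls: 0 for no effect and ±100 for the full control effect; nearly all actives have a fitted effect of over 60% in size.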 The procedure, abridged:
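Cells seeded at 2500/well and rested 5 hr at 37 C; compounds added over a concentration range and incubated 24 hr at 37 C; CellTiter-Glo added, 30 min at room temperature; luminescence read and AC50 fitted with Hill model.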

Test [12] can be described thus: Cell Viability - LYMP2-016 (AID 984).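 Note: cells exposed to compound for 24 hours at 37 °C; % is set by controls: 0 for no effect and ±100 for the full control effect; nearly all actives have a fitted effect of over 55% in size.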 The procedure, abridged:
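qHTS, 1536-well: 2500 LYMP2-016 cells/well, 5 hr 37 C, compound added, 24 hr 37 C, CellTiter-Glo 30 min RT, luminescence. Tetraoctylammonium bromide positive control. AC50 via Hill fit.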

Test [13] in a line: qHTS assay for small molecule agonists of retinoid X receptor alpha signaling (AID 588544). As to conditions: HEK293T RXRa-UAS-bla, beta-lactamase reporter, 18 h; 530 nm emission. In general terms: Quantitative high-throughput screening tests each substance at several concentrations.
A short description of test [14]: qHTS assay for small molecule activators of the nuclear factor-kappa B (NF-kB) signaling pathway (AID 651749; active = well fitted activation curve with a large enough effect in the signal ratio; the % refers to the signal ratio; note: % of control where 0% means no effect). As to conditions: NF-kB-bla ME-180 cells, beta-lactamase FRET ratio, 16 h; stronger effect = higher value. In a few lines:
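Human ME-180 cervical cells with an NF-kB-bla construct; compounds added via 23 nL pin transfer, DMSO as vehicle; incubation 16 hr. Reporter activity measured by FRET disruption.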

Test [15] can be described thus: qHTS assay for small molecule antagonists of the retinoid-related orphan receptor gamma (ROR-gamma) signaling pathway - cell viability counter screen (AID 720652; active = well fitted curve in the direction sought with a large enough effect in the repeat runs; an effect the other way counts as inactive or inconclusive;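 note: CHO reporter cells with doxycycline-induced ROR-gamma expression; compound exposure lasted 16 hr before ATP read; % is set by controls: 0 for no effect and ±100 for the full control effect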). In a few lines:
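Steps: seed CHO cells bearing TET-inducible ROR and ROR response element-luciferase; rest 5 hr at 37 C; add compound, then doxycycline; incubate 16 hr; add CellTiter-Glo and read luminescence as ATP-based viability.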

The next test concerns CP194. In words: qHTS profiling for inhibitors of Plasmodium falciparum proliferation (AID 504749). Note: nearly all actives have a fitted effect of over 60% in size. Note: potency is the fitted concentration of half-maximal effect. As to conditions: P. falciparum in erythrocytes, SYBR Green DNA, 72 h; series mostly up to 28.7 µM. In a few lines:
(§1)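 Quantitative HTS: compounds pinned into medium, infected erythrocytes added (0.3% parasitemia, 2.5% hematocrit), 72 h culture at 37 C under 5% CO2. Saponin/Triton lysis with SYBR Green I, overnight RT, then fluorescence read.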

The test system of the next test is CP203. The description is as above. As to conditions: P. falciparum in erythrocytes, SYBR Green DNA, 72 h; series mostly up to 28.7 µM. The procedure, abridged:
as §1

Another test concerns CP211. The description is as above. As to conditions: P. falciparum in erythrocytes, SYBR Green DNA, 72 h; series mostly up to 28.7 µM. The procedure, abridged: as §1
Another test has as its system CP266. Described as above. As to conditions: P. falciparum in erythrocytes, SYBR Green DNA, 72 h; series mostly up to 28.7 µM. In a few lines:
as §1

The test system of a further test is CP325. The test is described as above. As to conditions: P. falciparum in erythrocytes, SYBR Green DNA, 72 h; series mostly up to 28.7 µM. In a few lines:
as §1

For `O=C(O)c1ccccc1C(c1ccc(O)cc1)c1ccc(O)cc1`, the caspase-3 activation in [1] is 1.36% (inactive). In addition, the Potency entry in [2], in test [3], in test [4], in test [5], in test [6] and in test [7] was “inactive” throughout. Also, the Potency entry in test [8], in [9], in test [10], in [11], in test [12] and in test [15] was “inactive” in each case. Further, the max response in [13] was -8.41% and -22.6%. For the same compound, the activation in test [14] was -1.81% (inactive) and -6.43% (inactive).
Regarding `O=NCc1ccc([N+](=O)[O-])o1`, the Potency entry with CP194, in the test with CP203, with CP211, with CP266 and with CP325 was “inactive” each time.
As for `O=S(=O)(O)c1ccccc1`, in test [1], the caspase-3 activation is 0.148% (inactive). Besides, the Potency entry in [2], in test [3], in test [4], in test [5], in test [6] and in test [7] was “inactive” throughout. For the same compound, the Potency result in test [8], in test [9], in test [10], in [11], in [12] and in [15] was “inactive” each time. Besides, the max response in [13] amounted to 0.332%. In addition, the activation in test [14] was 0.223% (inactive).
Turning to `c1ccc2scnc2c1`, the caspase-3 activation in [1] was -0.459% (inactive). For the same compound, the Potency entry in test [2], in test [3], in test [4], in test [5], in test [6] and in test [8] was “inactive” throughout. Moreover, the Potency entry in test [9], in test [10], in test [11], in [12] and in [15] was “inactive” throughout. Further, the max response in test [13] was -4.98%. Further, the activation in test [14] was -1.1% (inactive).
For the compound `CCC(C)CCCCC(=O)NC(CCN)C(=O)NC(C(=O)NC(CCN)C(=O)NC1CCNC(=O)C(C(C)O)NC(=O)C(CCN)NC(=O)C(CCN)NC(=O)C(CC(C)C)NC(=O)C(Cc2ccccc2)NC(=O)C(CCN)NC1=O)C(C)O` (stereo unspecified) ({Octanoyl(6-Me)}-[Dab]T[Dab][Dab][Dab]FL[Dab][Dab]T; lactam 4-C; configuration not given here), the Potency entry in the test on CP194, in the test on CP203, in the test with CP211, with CP266 and with CP325 was “inactive” in each case.
For the compound `CC1CCC(C(C)C)C(OC(=O)c2ccccc2O)C1` (stereo unspecified), the Potency entry in the test on CP194, in the test with CP203, in the test on CP211, in the test on CP266 and in the test with CP325 was “inactive” each time.
Take `CCN1/C(=C/C=C/C=C/c2sc3ccccc3[n+]2CC)Sc2ccccc21`: the Potency is 6.75 µM (active) in the test with CP194, 6.75 µM (active) in the test with CP203, 6.01 µM (active) in the test on CP211 and 9.53 µM (active) in the test with CP266.
As for `CC(=O)O[C@@]12CO[C@@H]1C[C@H](O)[C@@]1(C)C(=O)[C@H](O)C3=C(C)[C@@H](OC(=O)C(O)[C@@H](NC(=O)OC(C)(C)C)c4ccccc4)C[C@@](O)([C@@H](OC(=O)c4ccccc4)[C@H]21)C3(C)C` (stereo partly specified), the Potency in the test with CP194 is 0.0675 µM (active); with CP203 it was 0.0536 µM (active); in the test with CP211, 0.0426 µM (active).
Take `Cc1cc(CC(C)CC(C)(C)C)n(O)c(=O)c1` (stereo unspecified): the Potency in the test on CP194 is 4.26 µM (active); in the test on CP203 it was 3.38 µM (active); in the test with CP211 it was 3.38 µM (active); in the test with CP266, 3.79 µM (active); in the test on CP325 it was 2.39 µM (active).
Turning to `CCC(=O)O[C@@H](OP(=O)(CCCCc1ccccc1)CC(=O)N1C[C@H](C2CCCCC2)C[C@H]1C(=O)O)C(C)C` (stereo partly specified), the Potency result with CP194, with CP211, in the test on CP266 and in the test on CP325 was “inactive” throughout.
`CO[C@@H]1[C@@H](OC2OC(C)C(OC3CC(C)(O)C(OC(=O)CC(C)C)C(C)O3)C(N(C)C)C2O)[C@@H](CC=O)C[C@@H](C)C(=O)/C=C\C2O[C@H]2C[C@@H](C)OC(=O)C[C@H]1OC(C)=O` (stereo partly specified): the Potency with CP325 is 2.69 µM (active).
As to `O=C1CCc2ccccc2O1`, the caspase-3 activation in test [1] is 1.5% (inactive). The Potency result in test [2], in test [3], in [4], in [5], in [6] and in test [7] was “inactive” throughout. Besides, the Potency entry in test [8], in [9], in test [10], in test [11], in test [12] and in [15] was “inactive” throughout. For the same compound, the max response in test [13] was -3.26%.
With `CO/N=C(/C(=O)N[C@@H]1C(=O)N2C(C(=O)O)=CCS[C@H]12)c1csc(N)n1`, the Potency entry in the test with CP194, in the test on CP203, in the test with CP211, with CP266 and in the test with CP325 was “inactive” in each case.
Turning to `Cc1cccc(O)c1`, in [14], the activation was -0.103% (inactive) and -1.79% (inactive).
